For some of these results: Measured potencies and affinities stand elsewhere.
target: T1, Ubiquitin-activating enzyme e1, putative (Leishmania donovani (strain BPK282A1)) (UniProt E9BSI1); assay: Leishmania donovani Ubiquitin Activating Enzyme (LdE1); format: functional; design: scale not given: direction of the effect not stated beside the values; details: 30 µM
T1 sequence (whole entry): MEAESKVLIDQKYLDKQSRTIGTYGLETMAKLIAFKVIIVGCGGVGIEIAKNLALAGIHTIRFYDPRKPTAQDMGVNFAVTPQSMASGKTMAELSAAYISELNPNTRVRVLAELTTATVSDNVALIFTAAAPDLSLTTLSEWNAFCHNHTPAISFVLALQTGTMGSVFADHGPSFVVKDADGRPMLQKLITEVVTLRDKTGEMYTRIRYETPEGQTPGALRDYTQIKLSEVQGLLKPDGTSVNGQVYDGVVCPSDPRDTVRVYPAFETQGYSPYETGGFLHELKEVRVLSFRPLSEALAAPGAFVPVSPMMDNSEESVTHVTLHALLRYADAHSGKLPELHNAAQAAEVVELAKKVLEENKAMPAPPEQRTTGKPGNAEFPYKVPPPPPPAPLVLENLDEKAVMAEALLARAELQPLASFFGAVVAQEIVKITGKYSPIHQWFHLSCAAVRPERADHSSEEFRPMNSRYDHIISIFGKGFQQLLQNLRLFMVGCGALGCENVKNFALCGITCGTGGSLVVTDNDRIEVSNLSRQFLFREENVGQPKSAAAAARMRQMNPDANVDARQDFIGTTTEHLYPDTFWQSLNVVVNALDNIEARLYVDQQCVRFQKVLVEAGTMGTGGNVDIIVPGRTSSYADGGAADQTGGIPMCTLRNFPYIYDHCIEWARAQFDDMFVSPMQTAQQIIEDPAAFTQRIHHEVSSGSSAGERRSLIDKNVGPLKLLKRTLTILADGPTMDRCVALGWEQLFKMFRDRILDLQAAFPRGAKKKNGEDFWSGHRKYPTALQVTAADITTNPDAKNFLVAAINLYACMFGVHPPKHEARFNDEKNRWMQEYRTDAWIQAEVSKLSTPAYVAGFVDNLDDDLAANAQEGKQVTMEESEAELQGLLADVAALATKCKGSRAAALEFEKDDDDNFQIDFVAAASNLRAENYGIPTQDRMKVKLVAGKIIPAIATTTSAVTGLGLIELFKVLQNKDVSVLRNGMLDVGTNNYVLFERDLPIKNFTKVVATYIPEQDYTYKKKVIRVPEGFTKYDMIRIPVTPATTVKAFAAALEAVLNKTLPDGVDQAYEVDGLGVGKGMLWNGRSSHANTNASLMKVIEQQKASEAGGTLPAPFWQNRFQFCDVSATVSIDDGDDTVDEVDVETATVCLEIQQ

Point of comparison: `O=C(Nc1ccccn1)N(CCO)Cc1ccsc1`, Percent Effect 10.5%. Against it:
- Cn1ccc(CN2CCC(CCc3ccc(O)cc3)CC2)cc1=O — lower, 6.33%
- CCCNC(=O)N1CCN(Cc2cc(C)no2)CC1 — higher, 23.7%
- Cc1cccc(OCCC(=O)N2CCN(S(=O)(=O)N(C)C)CC2)c1C — higher, 22.8%
- Cc1nc2n(n1)CC(NCc1cc(Cl)c3c(c1)OCCCO3)CC2 (centres undefined) — higher, 15.8%
- COC(=O)N1CCCN(C(=O)NCc2ccc(Cl)s2)CC1 — higher, 16.5%
- Cc1cc(C2CCCN(CCCNS(C)(=O)=O)C2)n[nH]1 (centres undefined) — lower, 2.53%
- CC(C)CC(=O)N1CCCn2cnc(CN3CCCC3=O)c2C1 — lower, 0%
- CCSCCC(=O)Nc1ncn(CC(=O)NCc2ccccc2)n1 — higher, 16%
- OCCn1nccc1C1CCN(CCCOc2ccc(F)cc2)CC1 — lower, 0%

target: AMP-activated protein kinase, AMPK (Homo sapiens) (UniProt P54646+O43741+P54619+Q9UGJ0+Q9Y478+Q13131+Q9UGI9); assay: AMP-dependent Kinase enzyme assay. An in vitro enzyme assay that detects ADP turnover that is directly proportional to AMPK activity. This uses naive AMPK that is activated during the assay with MK-8722; format: functional; design: scale not given: direction of the effect not stated beside the values; details: 30 µM

Point of comparison: `O=C(Nc1ccccn1)N(CCO)Cc1ccsc1`, Percent Effect 4.91%. Against it:
- Cc1cnn(CC2CCCCN2CCC(=O)Nc2cc(C)on2)c1 (centres undefined) — lower, -0.138%
- CNS(=O)(=O)Cc1ccc(CNC(=O)Nc2cn[nH]c2)cc1 — higher, 6.15%
- Cc1c(C(=O)NC(CN2CCCC2=O)c2ccccc2)cnn1C (centres undefined) — lower, 1.96%
- O=C(O)c1nnn(-c2ccc(F)c(F)c2)c1-c1ccncc1 — lower, 4.49%
- Cc1ccccc1CCNC(=O)C1CC(=O)N(CC(F)(F)F)C1 (centres undefined) — lower, -20.9%
- CC(C)CN1CCCC2(CCN(C(=O)c3cnccn3)C2)C1 (centres undefined) — lower, -0.541%
- O=C(NCC(F)(F)F)C1CSCN1S(=O)(=O)c1ccc(F)cc1 (centres undefined) — lower, 4.27%
- CO[C@@H]1CC[C@H]2[C@H]1OCCN2C(=O)C1=CCCC1 — lower, -1.31%
- COCC1CN(Cc2ccc(C)o2)Cc2cn(C)nc21 (centres undefined) — lower, -0.404%
- Cc1cc(NC(=O)CCc2ccsc2)n(C)n1 — lower, -4.38%
- O=C(Cc1ccc(O)c(Cl)c1)N1CCCCC1CCn1cccn1 (centres undefined) — lower, 1.21%
- Cc1cnn(CC(C)NCc2csc(-c3ccco3)n2)c1 (centres undefined) — higher, 10.6%
- CCc1nnc2n1CCN(C(=O)c1ccc3nc(C)c(C)nc3c1)C2 — higher, 140%
- Cc1cc(CN(C)C(=O)NC(C)c2nncn2C)no1 (centres undefined) — lower, -8.88%
- COC(=O)CS(=O)(=O)CCC(=O)N1CCCC1c1ccsc1 (centres undefined) — lower, -5.88%
- CC(=O)N1CCN(S(=O)(=O)c2ccc(C)c(F)c2)CC1 — lower, 2.19%
- CN(C)C(=O)CN1C[C@@H]2CC[C@H](C1)N(Cc1cc(F)ccc1F)C2 — higher, 42.7%
- Cc1nn(C)c(N(C)C)c1CNCc1cccnc1-n1cncn1 — lower, 1.44%
- Cn1ccnc1CN1CCCCC1Cn1cccn1 (centres undefined) — lower, 0.666%
- COc1cc(C(=O)N2CCC(c3n[nH]c(C4CC4)n3)CC2)ccc1C — higher, 6.11%
- O=C(c1cccnc1)N1C[C@@H]2CC[C@H](C1)N(Cc1cccc(Cl)c1F)C2 — higher, 11.4%
- Cc1cc(-c2cnn(CCNC(=O)c3cccnc3)c2C2CC2)on1 — higher, 7.97%
- N#Cc1ccc(NCCNc2ccc(C(F)(F)F)cn2)nc1 — lower, 4.53%
- Cc1nn(C)c(N(C)C)c1CNCc1cccc(CN(C)C(C)C)c1 — lower, -10.9%
- Cc1nnc(NC(=O)CN(C)CC2CCCN2c2cccnn2)s1 (centres undefined) — lower, -10.9%
- Cc1cc(C(=O)NCc2cccnc2OC(C)C)no1 — lower, -0.722%
- OC(CN1CCN(Cc2ccc(F)c(F)c2)CC1)C1CC1 (centres undefined) — lower, 2.45%
- Cc1noc(C(C)N2CCN(CCC(=O)N3CCCCC3)CC2)n1 (centres undefined) — lower, -2.48%
- CCc1nc2ccccc2c(=O)n1CC1(O)CCN(S(C)(=O)=O)CC1 — higher, 10.4%
- Cn1ccc(CN2CCC(CCc3ccc(O)cc3)CC2)cc1=O — higher, 43.4%
- CCCNC(=O)N1CCN(Cc2cc(C)no2)CC1 — lower, -8.42%
- Cc1cccc(OCCC(=O)N2CCN(S(=O)(=O)N(C)C)CC2)c1C — lower, -5.81%
- Cc1nc2n(n1)CC(NCc1cc(Cl)c3c(c1)OCCCO3)CC2 (centres undefined) — lower, -7.14%
- COC(=O)N1CCCN(C(=O)NCc2ccc(Cl)s2)CC1 — lower, 4.69%
- Cc1cc(C2CCCN(CCCNS(C)(=O)=O)C2)n[nH]1 (centres undefined) — lower, -4.24%
- CC(C)CC(=O)N1CCCn2cnc(CN3CCCC3=O)c2C1 — lower, -0.875%
- CCSCCC(=O)Nc1ncn(CC(=O)NCc2ccccc2)n1 — lower, -4.62%
- OCCn1nccc1C1CCN(CCCOc2ccc(F)cc2)CC1 — lower, -3.35%

— ChEMBL document CHEMBL3988442, “University of Dundee, Small-Polar-MMV Screening Library” (2021)
